An excerpt weighted towards active compounds, which were near 2.4% of everything screened.
Prx2 Sm inh: inhibitors of Schistosoma mansoni peroxiredoxin 2 | S. mansoni Prx2 activity coupled to TGR/GSH (TGR is thioredoxin glutathione reductase), NADPH fluorescence loss, qHTS | Potency, µM | hit rate 0.07% among 65,000
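Activity is read as the drop in NADPH fluorescence (365/450 nm), recorded every 30 sec for 8 min after H2O2 addition. Prx2 is coupled to TGR-driven NADPH oxidation through glutathione, in phosphate buffer pH 7.4.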
AmpC det inh: AmpC beta-lactamase inhibition, detergent assay. hit rate 0.09% among 71,000. purified AmpC, nitrocefin hydrolysis with detergent. Potency, µM (highest dose often 28.7 µM), without a hit: top-dose activity change, negative = inhibition. P00811. AID 584; active = well fitted curve in the direction sought with a large enough effect; inconclusive = small, poorly fitted or top-dose-only effect; also: % is scaled to controls: 0 for no effect and ±100 for the full control effect
Target sequence (P00811 whole entry, looked up): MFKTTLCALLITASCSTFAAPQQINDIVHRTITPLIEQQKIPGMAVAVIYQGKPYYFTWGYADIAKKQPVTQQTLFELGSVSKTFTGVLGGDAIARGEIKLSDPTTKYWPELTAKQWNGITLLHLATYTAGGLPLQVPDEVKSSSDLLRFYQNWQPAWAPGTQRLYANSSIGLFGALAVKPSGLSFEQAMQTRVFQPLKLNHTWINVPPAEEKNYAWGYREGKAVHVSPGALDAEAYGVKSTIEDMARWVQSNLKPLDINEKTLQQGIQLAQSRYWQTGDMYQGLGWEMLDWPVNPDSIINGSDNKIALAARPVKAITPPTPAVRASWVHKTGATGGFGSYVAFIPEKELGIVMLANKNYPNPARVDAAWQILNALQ
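E. coli AmpC (5.3 nM) in 20 mM phosphate pH 7.0 with 0.01% Triton X-100, preincubated 15 min RT with compound; nitrocefin (2 uL of 800 uM stock) hydrolysis followed by 480 nm absorbance every 20 s over 4 min.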
AmpC nodet inh: blocks E. coli AmpC beta-lactamase in absence of detergent; AID 585; hit rate 1.8% among 71,000; Potency, µM (top dose mostly 28.7 µM), for the others: at the top dose activity change, negative = inhibition; AmpC nitrocefin hydrolysis, absorbance 480 nm, no detergent; P00811; also: % of control where 0% means no effect
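AmpC, 20 mM phosphate pH 7.0; 15 min cpd preinc, RT; start with nitrocefin (800 uM stock); A480 kinetic read, 20 s intervals, 4 min. No-enzyme wells = negative control.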
Anthrax LT inh: blocks cellular internalization of anthrax lethal toxin | hit rate 0.67% among 70,000 | Potency, µM (top dose mostly 40 µM), inactives show top-dose activity change, negative = inhibition, actives largely listed as inhibitors | Cells, anthrax lethal toxin internalization, FRET ratio (460/530); also: % is scaled to controls: 0 for no effect and ±100 for the full control effect; nearly all actives have a fitted effect of over 50% in size
* hit, by the source's call; [ ] = dose if it differs, or a comment. Unless noted, calls follow the shape of the full dose curve. Potency is read from the fitted curve at half-maximal effect.

How did NCCC[C@@](N)(C(=O)O)C(F)F do in these assays?
Prx2 Sm inh: >57; AmpC det inh: -2.7%; AmpC nodet inh: 3.7%; Anthrax LT inh: -3.2%

What do the screens show for `CCOC(=O)Nc1ccc2c(c1)N(C(=O)OCCN(C)C)c1ccccc1CC2`?
Prx2 Sm inh: >57; AmpC det inh: 8.9%; AmpC nodet inh: 3.98µM*[single pt active]; Anthrax LT inh: -11.7%

Results for COc1ccc(C(=O)Nc2cccc(C)c2)cc1S(=O)(=O)N1CCOCC1 ?
Prx2 Sm inh: >57; AmpC det inh: -2.0%; AmpC nodet inh: 60.0%; Anthrax LT inh: 14.7%

Results for COc1cccc(NC2SC(=O)N(c3ccccc3)C2=O)c1 (stereo not drawn) ?
Prx2 Sm inh: >57; AmpC det inh: 7.7%; AmpC nodet inh: 3.98µM*[single pt active]; Anthrax LT inh: -17.9%

How did CCOc1ccc(N(CC(=O)NC2CCCCC2)S(=O)(=O)c2c(C)noc2C)cc1 do in these assays?
Prx2 Sm inh: >57; AmpC det inh: 6.2%; AmpC nodet inh: 13.6%; Anthrax LT inh: -3.1%

How did COc1ccc(S(=O)(=O)Cc2ccc(C(=O)NC(C)C)o2)cc1 do in these assays?
Prx2 Sm inh: >57; AmpC det inh: 5.2%; AmpC nodet inh: 8.9%; Anthrax LT inh: 0.3%

Results for CC1CCCCN1c1nnc(N)s1 (stereo not drawn) ?
Prx2 Sm inh: >57; AmpC det inh: 16.7%; AmpC nodet inh: -4.6%; Anthrax LT inh: 5.3%

What do the screens show for `O=C(COc1ccccc1)Nc1cccc(-c2nnc(-c3ccccc3)o2)c1`?
Prx2 Sm inh: >57; AmpC det inh: 10.1%; AmpC nodet inh: -2.8%; Anthrax LT inh: 10µM*

What do the screens show for `CC1CCC2C(=O)N3C(CCC(C)C3c3ccc(-c4ccco4)cc3)C(=O)N2C1c1ccc(-c2ccco2)cc1` (stereo not drawn)?
Anthrax LT inh: -25.2%[8 µM]

Results for COc1cccc(-c2ccc3ncnc(NCc4ccccc4OC)c3c2)c1 ?
Prx2 Sm inh: >57; AmpC det inh: 12.6µM*; AmpC nodet inh: 1.26µM*; Anthrax LT inh: 3.98µM*

What do the screens show for `COc1ccc(OC)c(-c2cc(C(=O)Nc3c(C)n(C)n(-c4ccccc4)c3=O)no2)c1`?
Prx2 Sm inh: 7.08*; AmpC det inh: -1.7%; AmpC nodet inh: 35.7%; Anthrax LT inh: -6.4%

How did O=C(c1ccco1)N1CCN(c2nc3ccccc3n3nnnc23)CC1 do in these assays?
Prx2 Sm inh: >57; AmpC det inh: 21.2%; AmpC nodet inh: 39.7%; Anthrax LT inh: -3.8%

What do the screens show for `C=CCn1c(COc2ccc(CC)cc2)nnc1SC/C(O)=C(\C#N)c1nc2ccccc2[nH]1`?
Prx2 Sm inh: >57; AmpC det inh: 4.5%; AmpC nodet inh: 1.26µM*; Anthrax LT inh: -0.3%

How did CCc1ccc(-c2cn(-c3nc(C)cc(C)n3)c(=N)o2)cc1 do in these assays?
Prx2 Sm inh: >57; AmpC det inh: 12.1%; AmpC nodet inh: 18.9%; Anthrax LT inh: 12.6µM*

What do the screens show for `COc1ccc(N2CSC3=C(C#N)C(c4cccs4)CC(=O)N3C2)cc1` (stereo not drawn)?
Prx2 Sm inh: >57; AmpC det inh: -6.2%; AmpC nodet inh: -21.7%; Anthrax LT inh: inconclusive

What do the screens show for `C#CCN[C@@H](C)Cc1ccccc1`?
Prx2 Sm inh: >57; AmpC det inh: -0.9%; AmpC nodet inh: 3.2%; Anthrax LT inh: -16.0%

How did Oc1c(Cl)c(Cl)c(Cl)c(Cl)c1Cl do in these assays?
AmpC det inh: 7.1%; AmpC nodet inh: 1.4%; Anthrax LT inh: 20µM*

How did O=C1c2ccccc2C(=O)c2c(NC3CCCCC3)ccc(Nc3ccc(S(=O)(=O)O)cc3)c21 do in these assays?
Prx2 Sm inh: >57; AmpC det inh: -5.7%[5.75 µM]; AmpC nodet inh: -5.1%[5.75 µM]; Anthrax LT inh: -11.5%[8 µM]

Results for CO[C@@H]1/C=C\O[C@]2(C)Oc3c(C)c(O)c4c(O)c(c(/C=N\N5CCN(C)CC5)c(O)c4c3C2=O)NC(=O)/C(C)=C\C=C/[C@H](C)[C@H](O)[C@H](C)[C@H](O)[C@H](C)[C@H](OC(C)=O)[C@@H]1C ?
Prx2 Sm inh: >57; AmpC det inh: -0.9%; AmpC nodet inh: 113.6%; Anthrax LT inh: -8.8%

What do the screens show for `CCOC(=O)CN1C2=NCCN2c2ccccc21`?
Prx2 Sm inh: >57; AmpC det inh: -3.0%; AmpC nodet inh: -5.9%; Anthrax LT inh: 0.2%

What do the screens show for `Cc1nn2cc(-c3ccc(-c4ccccc4)cc3)nc2s1`?
Prx2 Sm inh: >57; AmpC det inh: -2.8%; AmpC nodet inh: 12.6µM*; Anthrax LT inh: 1.0%

What do the screens show for `CCOC(=O)CCS(=O)(=O)c1nc(-c2ccccc2)cc(C(F)(F)F)n1`?
Prx2 Sm inh: >57; AmpC det inh: 1.1%; AmpC nodet inh: 16.2%; Anthrax LT inh: inconclusive

Results for CC(=O)OC1c2ccccc2C(=O)N1c1ccccc1C (stereo not drawn) ?
Prx2 Sm inh: >57; AmpC det inh: 15.0%; AmpC nodet inh: 3.98µM*[single pt active]; Anthrax LT inh: -9.2%

Results for CCCNC(=O)CS(=O)Cc1nc(-c2cccc(OC)c2)oc1C (stereo not drawn) ?
Prx2 Sm inh: >57; AmpC det inh: 10.4%; AmpC nodet inh: 3.98µM*[single pt active]; Anthrax LT inh: 4.4%

How did CCCCC(c1nnnn1Cc1ccco1)N1CCN(c2nc3ccccc3s2)CC1 (stereo not drawn) do in these assays?
Prx2 Sm inh: >57; AmpC det inh: -1.8%; AmpC nodet inh: 37.4%; Anthrax LT inh: 10µM*

How did O=C(O)/C=C\C(=O)Nc1ccc2c(c1)-c1ccccc1C2 do in these assays?
Prx2 Sm inh: >57; AmpC det inh: -3.5%[5.75 µM]; AmpC nodet inh: -8.8%[5.75 µM]; Anthrax LT inh: -10.6%[8 µM]

What do the screens show for `COc1ccc(Cc2nc(-c3cccs3)no2)cc1OC`?
Prx2 Sm inh: >57; AmpC det inh: 5.6%; AmpC nodet inh: 3.98µM*[single pt active]; Anthrax LT inh: -15.4%

Results for O=C(NCCN1CCN(c2ccccc2F)CC1)C1CCCN(S(=O)(=O)c2cnc[nH]2)C1 (stereo not drawn) ?
Prx2 Sm inh: >57; AmpC det inh: 9.5%; AmpC nodet inh: 3.98µM*[single pt active]; Anthrax LT inh: -6.5%

What do the screens show for `CN(Cc1ccccc1)C(=O)CCS(=O)(=O)c1ccc2c(c1)n(C)c(=O)c(=O)n2C`?
Prx2 Sm inh: >57; AmpC det inh: 13.7%; AmpC nodet inh: 3.98µM*[single pt active]; Anthrax LT inh: inconclusive

What do the screens show for `CN[C@@H](c1ccncc1)[C@@H](NC)c1ccncc1`?
Prx2 Sm inh: >57; AmpC det inh: -2.6%[5.75 µM]; AmpC nodet inh: 10.0%[5.75 µM]; Anthrax LT inh: -4.6%[8 µM]

What do the screens show for `O=c1c(-c2ccc(Cl)cc2)coc2c(CN3CCOCC3)c(O)ccc12`?
AmpC det inh: 8.8%; AmpC nodet inh: -5.1%; Anthrax LT inh: 6.31µM*

What do the screens show for `COc1cc2c(cc1O)CCN[C@H]2C`?
Prx2 Sm inh: >57; AmpC det inh: -0.2%; AmpC nodet inh: -4.0%; Anthrax LT inh: inconclusive

Results for N#CC(C#N)=NNc1ccc(OC(F)(F)F)cc1 ?
Anthrax LT inh: 0.501µM*

How did Oc1ccc2cc(SSc3ccc4cc(O)ccc4c3)ccc2c1 do in these assays?
AmpC det inh: 0.4%; AmpC nodet inh: 15.8µM*; Anthrax LT inh: inconclusive

From PubChem BioAssay
